Screening results deposited in PubChem BioAssay by several laboratories.
Hits are enriched below; roughly 5.2% of the tested compounds scored in any of these assays.
NRP1-CendR mod: modulators of CendR peptide binding to human neuropilin-1; O14786; FAM-RPARPAR peptide binding to NRP-1, fluorescence polarization; inhibition, % at 25 µM; 360,000 tested, 0.85% active;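 active means inhibition or corrected inhibition above about 18%, plus a signal ratio from 0.5 to 1.5, limit read from the data, passing the limit was not always enough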
CR mimetic SO: lowers age-related superoxide in aged yeast cells | S. cerevisiae aged cells, superoxide DHE fluorescence; hits give low values | superoxide response (% of plate mean), % at 10 µM | 330,000 tested, 0.18% active | AID 2690;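 active means superoxide response under a set limit, about three screen SD below normal, cut at about 65% in these data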;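 further: yeast aged for seven days with compound at 30 °C before DHE staining; 100% = average MFI of all compound-treated wells on the plate with controls excluded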
APOBEC3A inh: blocks human APOBEC3A ssDNA deamination | P31941 | recombinant A3A, FAM/TAMRA ssDNA deamination fluorescence | inhibition, % at 20 µM | 330,000 tested, 0.41% active | AID 493011;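 active means at least 40% inhibition at 20 µM here, with at most 30% in a related deaminase screen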;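 further: plate controls were A3A with DMSO for no effect and wells lacking A3A enzyme for full effect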
APOBEC3G inh: blocks human APOBEC3G single-stranded DNA deamination; Q9HC16; recombinant A3G, ssDNA deamination FAM/TAMRA fluorescence; inhibition, % at 20 µM; 330,000 tested, 0.28% active; AID 493012;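 active means inhibition of at least 40% at 20 µM, with no more than 30% in the related APOBEC3A deaminase screen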;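 further: plate controls were DMSO wells with A3G for no effect and wells lacking A3G enzyme for full effect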
Target sequence (Q9HC16 whole entry, looked up): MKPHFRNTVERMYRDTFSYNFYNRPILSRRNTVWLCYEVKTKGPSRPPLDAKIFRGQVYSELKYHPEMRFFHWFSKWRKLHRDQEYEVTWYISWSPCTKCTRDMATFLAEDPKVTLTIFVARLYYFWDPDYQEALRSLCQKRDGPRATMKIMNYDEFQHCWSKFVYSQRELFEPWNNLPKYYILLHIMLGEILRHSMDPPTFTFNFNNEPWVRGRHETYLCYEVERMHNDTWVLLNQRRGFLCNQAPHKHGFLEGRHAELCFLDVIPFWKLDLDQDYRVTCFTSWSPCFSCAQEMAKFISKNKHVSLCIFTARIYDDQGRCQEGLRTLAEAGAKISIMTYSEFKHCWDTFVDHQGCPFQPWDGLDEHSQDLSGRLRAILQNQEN
ALR H2O2 inh: human ALR oxidase inhibition via reduced H2O2; inhibition, % (concentration not given with the values); purified ALR, DTT oxidation, H2O2 HRP-luminol luminescence; 290,000 tested, 3.8% active;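 active means mean replicate inhibition above about 79%, with every replicate also reaching it, limit read from the data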
PfM18AAP inh-1: PfM18AAP enzyme inhibition | inhibition, % at 7.35 µM | recombinant PfM18AAP, H-Glu-NHMec fluorogenic cleavage | 290,000 tested, 1.2% active;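 active means inhibition above the campaign mean inhibition over all tested compounds plus 3 SD, cut at about 28% in these data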;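 further: 0% = plate median of test compound wells and 100% = 2 mM ZnCl2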
PfM18AAP inh-2: PfM18AAP inhibition, confirmation | shares compounds with PfM18AAP inh-1 | recombinant PfM18AAP, H-Glu-NHMec fluorogenic cleavage | inhibition, % at 7.35 µM | 2,400 tested, 28% active | AID 2170;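 active means mean inhibition over replicate wells above the hit cutoff set for the earlier primary screen, cut at about 29% in these data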;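 further: 0% = median of test compound wells and 100% = 2 mM ZnCl2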
CTSL1 confirm: Cathepsin L (human) inhibition, confirmation | shares compounds with PfM18AAP inh-1 | purified cathepsin L1, Z-Leu-Arg-MCA fluorescence | inhibition, % at 5.96 µM | 2,400 tested, under 10 active | AID 2178;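 active means average inhibition across replicates above the hit cutoff set in the earlier primary screen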;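 further: 0% = median of test compound wells and 100% = Z-Phe-Ala-diazomethylketone 1 µM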
* hit, by the source's call.

Results for NC(=O)c1nsc(C(=O)N(CC(=O)NC2CCCC2)c2ccc(F)c(Cl)c2)c1N ?
NRP1-CendR mod: 7.0; CR mimetic SO: 100.3; APOBEC3A inh: 30.1; APOBEC3G inh: -6.3; ALR H2O2 inh: -3.5; PfM18AAP inh-1: -5.1

Results for CCOc1cc(/C=C2\SC(N)=NC2=O)ccc1O ?
NRP1-CendR mod: -36.9; CR mimetic SO: 94.7; APOBEC3A inh: 0.3; APOBEC3G inh: -8.6; ALR H2O2 inh: 98.5*; PfM18AAP inh-1: 38.2*; PfM18AAP inh-2: -15.8; CTSL1 confirm: 0.1

How did COc1ccc(C(=O)c2ccccc2)cc1CN1CCOCC1 do in these assays?
NRP1-CendR mod: -7.4

Results for N#CC/C(N)=N/Nc1nc2ccccc2nc1Cc1ccccc1 ?
NRP1-CendR mod: -34.8; CR mimetic SO: 91.0; APOBEC3A inh: -1.6; APOBEC3G inh: -1.6; ALR H2O2 inh: 25.3; PfM18AAP inh-1: 36.4*; PfM18AAP inh-2: 8.6; CTSL1 confirm: -4.5

What do the screens show for `COc1cc(/C=N/N2CCN(Cc3ccccc3)CC2)cc(OC)c1OC(C)=O`?
NRP1-CendR mod: 1.5; CR mimetic SO: 100.5; APOBEC3A inh: -10.7; APOBEC3G inh: -9.3; ALR H2O2 inh: -22.5; PfM18AAP inh-1: 36.2*; PfM18AAP inh-2: 3.2; CTSL1 confirm: 2.5

Results for OCCNc1nc(-c2ccccc2)c2cc(Cl)ccc2n1 ?
NRP1-CendR mod: 5.5; CR mimetic SO: 95.9; APOBEC3A inh: -0.3; APOBEC3G inh: -5.7; ALR H2O2 inh: -25.9; PfM18AAP inh-1: 11.3

How did CN(c1ccc(O)cc1)c1nc(-c2cccs2)cs1 do in these assays?
NRP1-CendR mod: -3.8; CR mimetic SO: 94.4; APOBEC3A inh: -2.9; APOBEC3G inh: -5.7; ALR H2O2 inh: 97.5*; PfM18AAP inh-1: 38.8*; PfM18AAP inh-2: -4.6; CTSL1 confirm: 1.3

How did Fc1ccc(C[n+]2csc3ccccc32)cc1 do in these assays?
NRP1-CendR mod: -5.4; CR mimetic SO: 102.3; APOBEC3A inh: -1.5; APOBEC3G inh: -0.9; ALR H2O2 inh: 3.6; PfM18AAP inh-1: 35.9*; PfM18AAP inh-2: -5.3; CTSL1 confirm: -1.0

Results for Cc1ccc2oc(-c3cccc(N)c3)nc2c1 ?
NRP1-CendR mod: -5.2; CR mimetic SO: 95.5; APOBEC3A inh: -1.2; APOBEC3G inh: -7.3; ALR H2O2 inh: -12.0; PfM18AAP inh-1: 4.8

Results for CCN(CC)c1ccc(N=CN2CCOCC2)cc1 ?
NRP1-CendR mod: -2.8; CR mimetic SO: 90.9; APOBEC3A inh: -0.4; APOBEC3G inh: -1.5; ALR H2O2 inh: 98.4*; PfM18AAP inh-1: 34.5*; PfM18AAP inh-2: -27.5; CTSL1 confirm: -0.4

What do the screens show for `Cc1cc(=S)[nH]c(=S)[nH]1`?
NRP1-CendR mod: 3.8; CR mimetic SO: 94.5; APOBEC3A inh: 1.9; APOBEC3G inh: -1.5; ALR H2O2 inh: 61.2; PfM18AAP inh-1: 38.0*; PfM18AAP inh-2: -9.1; CTSL1 confirm: 4.5

How did CC(=O)N1CCN(c2ccc(NC(=O)c3cccc(C)c3)cc2)CC1 do in these assays?
NRP1-CendR mod: -10.9; CR mimetic SO: 105.0; APOBEC3A inh: -3.1; APOBEC3G inh: -1.7; ALR H2O2 inh: 7.3; PfM18AAP inh-1: -17.6

How did CC(=O)c1cccc(N=c2scc(-c3ccc(S(=O)(=O)N4CCOCC4)cc3)n2CCO)c1 do in these assays?
NRP1-CendR mod: -8.1; CR mimetic SO: 100.9; APOBEC3A inh: 1.0; APOBEC3G inh: -1.5; ALR H2O2 inh: 3.6; PfM18AAP inh-1: 50.5*; PfM18AAP inh-2: -35.5; CTSL1 confirm: 0.4

How did Cc1ccc(OCC(=O)NCCNC(=O)c2ccncc2)cc1C do in these assays?
NRP1-CendR mod: -2.8; CR mimetic SO: 102.3; APOBEC3A inh: -3.2; APOBEC3G inh: -1.8; ALR H2O2 inh: -1.0; PfM18AAP inh-1: -6.8
